Source: PubChem
The list is not random: actives were taken first. Their share in the collection is about 2.3%.
Rpn11 block – Rpn11 (human) deubiquitinase inhibition | O00487 | human 26S proteasome, Ub4-pepOG fluorescence polarization; 20S core pre-blocked with epoxomicin | inhibition, % at 20 µM | 360,000 tested, 0.59% active | AID 588493;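 active = inhibition at 20 µM, scaled to each plate's controls, above about 33%, limit read from the data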
Calb FLC – C. albicans growth modulation with fluconazole | C. albicans CaCi-2 (fluconazole-resistant clinical isolate) + fluconazole, Alamar Blue growth, 48 h | growth inhibition, % (no concentration beside the values) | 300,000 tested, 0.57% active | AID 1979;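 active = growth inhibition above about 58% in most replicates, limit read from the data, passing the limit was not always enough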;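 also: all wells also contain fluconazole at 8 µg/ml as a sub-toxic cotreatment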
TPT1 inh – C. albicans TPT1 enzyme inhibition; recombinant caTPT1, FP RNA substrate dephosphorylation; inhibition, % at 5 µM; 300,000 tested, 0.81% active; AID 1962;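 active = inhibition above the mean of all tested compounds plus 3 SD, set per screening campaign, cut at about 24% in these data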
IDE inh – cellular human IDE inhibition | 320,000 tested, 0.41% active | HEK cells, FAbetaB cleavage, fluorescence polarization | inhibition, % at 5.59 µM;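 active = percent inhibition above the average of all tested compounds plus 3 SD, set per screening campaign, cut at about 16% in these data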;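 also: IDE supplied by intact live HEK cells; FP after avidin binding of uncleaved biotin substrate so inhibition keeps polarization high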
IDE act – activators of human insulin-degrading enzyme in cells. P14735. 340,000 tested, 0.073% active. activation, % at 5.96 µM. HEK cells, FAbeta-B cleavage, fluorescence polarization; 0% vehicle, 100% cell-free pure enzyme wells;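 active = activation above the mean of all tested compounds plus 3 SD, set per screening campaign, cut at about 17% in these data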
Rin1 Abl inh – blocks binding of human Rin1 to Abl | P00519+Q13671 | TR-FRET Rin1/Abl binding, biochemical | inhibition, % at 7.35 µM | 360,000 tested, 0.4% active | AID 588664; in the data active = inhibition above about 5%, passing the limit was not always enough
Large screens that a line does not name were inactive.

CN1CCN(c2sc(S(C)(=O)=O)nc2S(=O)(=O)c2ccc(Cl)cc2)CC1	none
CC(NC(=O)OCc1ccccc1)C(=O)Oc1cc2oc(=O)cc(-c3ccccc3)c2cc1Cl (configuration not stated)	Calb FLC 82
Cc1[nH]c2ccccc2c1C(=O)CCl	Calb FLC 96 (no result: TPT1 inh, IDE inh)
CN1c2ccccc2N(C)C1(C)c1ccccc1	Calb FLC 122
O=C(Nc1ccc(F)cc1F)c1cccc(C(=O)Nc2ccc(F)cc2F)n1	none
O=c1ccc2c(-c3ccccc3)c3ccc(O)cc3oc-2c1	IDE act 51
S=C(Nc1ccccc1)Nc1nc2ccccc2n1CCOc1ccc(Cl)cc1	Calb FLC 92.0
COc1cccc([C@@H]2CC=C(C(=O)O)[C@H](c3cccc(Cl)c3)N2S(=O)(=O)c2ccc(C)cc2)c1	none (no result: Calb FLC)
COCCn1c(SCc2ccc(C(=O)OC)o2)nnc1-c1c[nH]c2ccccc12	Rin1 Abl inh 11
Cc1ccc(/C=C2\SC(=S)N(/N=C/c3cc([N+](=O)[O-])ccc3O)C2=O)o1	Rpn11 block 45.6, Calb FLC inconclusive
Cn1c(=O)c(NCCO)c2c3c(cccc31)C(=O)c1ccccc1-2	IDE act 53.7
COCC(=O)Nc1nc2n(n1)C(c1ccccc1Cl)CC(c1ccc(OC)cc1)N2 (configuration not stated)	Calb FLC 110.5
CC(=O)N1CCN(c2ccc(NS(=O)(=O)c3ccc(C)cc3)cc2)CC1	none
COc1ccc(/C=C2/SC(=S)N(CCCC(=O)Nc3ccccc3C(=O)O)C2=O)cc1	IDE act 22
CC1(C)CC(=O)C=C(Nc2ccc([N+](=O)[O-])cc2)C1	Calb FLC 77.6
O=C1c2ccc(-c3ccc(F)cc3OCc3ccccc3)cc2S(=O)(=O)c2cccc(C(=O)N3CCCC3)c21	none (no result: Calb FLC, TPT1 inh)
COc1ccc2nc(N3CCCCC3)c(/C=C3\SC(=S)NC3=O)cc2c1	Rpn11 block 70.8, Rin1 Abl inh 6.6
COc1cc(OC)c(OC)cc1/C=N/Nc1ncnc2c1[nH]c1ccccc12	none
CCOC(=O)c1c(NC(=O)C2CCCO2)sc(C(N)=O)c1C (configuration not stated)	none
CCOc1ccc(OCCC(=O)Nc2ccc(F)cc2C)cc1	none
CC1C(=O)N(Cc2cn(CC3CCCCC3)nn2)CCS(=O)(=O)N1Cc1ccc(-c2ccccc2)cc1 (configuration not stated)	none (no result: Calb FLC, TPT1 inh, IDE inh, IDE act)
COc1ccc(C(=O)N/N=C(\Cc2ncc[nH]2)c2ccccc2)cc1	Calb FLC 98
CC1C=CC=CC=CC=CC=CC=CC=CC(OC2OC(C)C(O)C(N)C2O)CC2OC(O)(CC(O)CC(O)C(O)CCC(O)CC(O)CC(=O)OC(C)C(C)C1O)CC(O)C2C(=O)O (configuration not stated)	Rpn11 block 44 (no result: Calb FLC, TPT1 inh, IDE inh)
CC1CCC(NC(=O)CCNC(=O)c2ccccc2)CC1 (configuration not stated)	Calb FLC 107
C#CCSc1nnc(CNS(=O)(=O)c2ccc(Br)cc2)n1C	none
CN(CC(=O)Nc1ccc(F)cc1)C(=O)COc1ccccc1Cc1ccccc1	none (no result: Calb FLC)
COCCn1c(=NC(=O)c2sc3ccccc3c2Cl)sc2cc(S(N)(=O)=O)ccc21	none
NC1=NC[C@H](Cc2ccc(O)cc2)N1CCC12CC3CC(CC(C3)C1)C2	Calb FLC 106
O=C1c2cccc3cccc(c23)C(=O)C1(O)O	Rin1 Abl inh 14
COc1ccc(OC)c(Nc2nc(-c3sc(NC(=O)c4ccccc4)nc3C)cs2)c1	TPT1 inh 36 (no result: Rpn11 block, IDE act, Rin1 Abl inh)
Cc1cc(C)n(-c2nc(NCCN(C)C)c3c4c(sc3n2)CCCC4)n1	Calb FLC 80
CCCN1C(C)C(C(=O)OCC)=CN(Cc2ccc(Br)cc2)S1(=O)=O (configuration not stated)	none (no result: Calb FLC, TPT1 inh, IDE inh)
CN1/C(=C\C(=O)C[n+]2ccc(C(=O)c3ccccc3)cc2)C(C)(C)c2ccccc21	Calb FLC 98
Cc1cc(=O)[nH]c(N/N=C/c2ccccn2)n1	none
Cc1nc(Cc2nnc(SC(C)C(=O)N3c4ccccc4NC(=O)C3(C)C)o2)cs1 (configuration not stated)	IDE act 20.2 (no result: Calb FLC, TPT1 inh)
O=C(CCC(=O)N/N=C/c1ccc(Br)s1)NCc1ccccc1	none
CN1C(=O)N(CC(=O)N2CCN(c3ccccc3F)CC2)C(=O)C12CCCCC2	none (no result: Calb FLC, TPT1 inh)
OC1(c2cccc(C(F)(F)F)c2)CCN(c2ncnc3c2[nH]c2ccc(F)cc23)CC1	none (no result: Calb FLC, TPT1 inh, IDE inh)
CCCCC(=O)NC(c1ccc(Cl)cc1Cl)c1ccc2cccnc2c1O (configuration not stated)	Calb FLC 96 (no result: TPT1 inh, IDE inh)
O=C1C(O)=C(O)C(=O)c2ccccc21	Rin1 Abl inh 24 (no result: Calb FLC)
